{
  "source": "PubChem BioAssay (NCI)",
  "note": "About 83,000 compounds went through this panel and 20% of them were active in at least one assay; those are over-represented in the sample as a whole.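 Plates (96-well) were seeded with cells, treated with compound at one concentration, and incubated for 48 hours before percent growth was determined.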 The source made the active and inactive calls. Rule for the calls: active = growth percent below 10; inactive = the rest.",
  "data": [
    {"tested_on": "MCF7 breast", "experiment": "NCI-60 one-dose screen, 48 h (100 = growth as untreated, 0 = no growth, -100 = all killed)", "details": "10 µM", "values": [
      {"smiles": "CCOC(=O)Nc1ccc2c(c1)C(=O)N(CCOC)c1ccccc1O2", "growth": "14.4% (inactive)"},
      {"smiles": "COc1ccc(Nc2ccnc(N3CCN(c4ccnc5cc(Cl)ccc45)CC3)n2)cc1", "growth": "2.5% (active)"},
      {"smiles": "O=C(c1ccccc1)C(Nc1ccccc1)c1ccccc1", "note": "(stereo unspecified)", "growth": "101% (inactive)"},
      {"smiles": "Cc1ccc(/C=C2\\CN(Cc3cn(CCNc4ccnc5cc(Cl)ccc45)nn3)C/C(=C\\c3ccc(C)cc3)C2=O)cc1", "growth": "-38.3% (active)"},
      {"smiles": "C[C@]12CC[C@H]3[C@@H](CC=C4C[C@@H](O)CC[C@@]43C)[C@@H]1CC[C@@H]2C(=O)C/C=N/O", "growth": "95.6% (inactive)"},
      {"smiles": "Cc1ccccc1[P+](Cc1ccccc1)(c1ccccc1)c1ccccc1", "growth": "10.4% (inactive)"},
      {"smiles": "COc1ccccc1Cn1cc2c(c1-c1ccccc1)CCc1cnoc1-2", "growth": "19.3% (inactive)"},
      {"smiles": "Clc1cc(Cl)c(OCCCCCCN2CCNCC2)c(Cl)c1", "growth": "-24.5% (active)"},
      {"smiles": "Cc1c(C(=O)N[C@H](CO)Cc2ccccc2)[nH]c2ccc(Cl)cc2c1=O", "growth": "92.7% (inactive)"},
      {"smiles": "CC(C)C(C)C(N)C(=O)O", "note": "(stereo unspecified)", "growth": "92.9% (inactive)"},
      {"smiles": "CCn1nc(-c2ccccn2)c2cccnc2c1=S", "growth": "7.88% (active)"},
      {"smiles": "COc1cc(CSc2nc3ccc(Cl)cc3c(=O)n2Cc2ccccc2)cc(OC)c1OC", "growth": "14.3% (inactive)"},
      {"smiles": "C[C@H](NC(=O)[C@@H]1CSSC[C@@H](NC(=O)Cc2nc3ccccc3cc2O)C(=O)NCC(=O)N1C)c1ccccc1", "growth": "51.7% (inactive)"},
      {"smiles": "CCOC(=O)[C@@H](Cc1ccccc1)NC(=O)c1[nH]c2ccc(Cl)cc2c(=O)c1C", "growth": "96.8% (inactive)"},
      {"smiles": "O=C(Nc1cccc(Cl)c1)OCC(COC(=O)Nc1cccc(Cl)c1)(COC(=O)Nc1cccc(Cl)c1)[N+](=O)[O-]", "growth": "21.1% (inactive)"},
      {"smiles": "O=C1/C(=C/c2ccc(O)cc2)Oc2ccc(Cl)cc21", "growth": "43.2% (inactive)"},
      {"smiles": "COc1cc(/C=C/C(=O)c2cc(-c3ccc(F)cc3)ccc2O)cc(OC)c1OC", "growth": "68.6% (inactive)"},
      {"smiles": "COc1ccc(C(=O)n2nc(CC(=O)NCc3ccccc3)nc2N)cc1", "growth": "99.1% (inactive)"},
      {"smiles": "COc1cc(/C=C/C(=O)c2cc(-c3ccc(C(F)(F)F)cc3)ccc2O)cc(OC)c1OC", "growth": "43.8% (inactive)"},
      {"smiles": "CN(C1c2ccccc2Oc2ccccc21)S(=O)(=O)c1cc(Cl)ccc1Cl", "growth": "21.4% (inactive)"},
      {"smiles": "O=C1CC(c2cccc(-c3cccnc3)c2)=Nc2ccc(Br)cc2N1", "growth": "23.6% (inactive)"},
      {"smiles": "COc1ccc(-c2oncc2-c2cc(OC)c3c(c2)OCO3)cc1", "growth": "18% (inactive)"},
      {"smiles": "Cc1ccc([P+](Cc2ccc([N+](=O)[O-])cc2)(c2ccc(C)cc2)c2ccc(C)cc2)cc1", "growth": "29.7% (inactive)"},
      {"smiles": "COc1ccc(C2=NNC(c3sc(Cl)nc3Cl)C2)cc1", "note": "(stereo unspecified)", "growth": "40.8% (inactive)"},
      {"smiles": "COc1ccccc1CNCCCN1C(=O)c2ccc3c4c(ccc(c24)C1=O)C(=O)N(CCCNCCNCCCN)C3=O", "growth": "-39.1% (active)"},
      {"smiles": "C[C@@H]1C(=O)N(C[C@H](Cc2ccccc2)NC(=O)OCc2ccccc2)[C@]1(Cc1ccccc1)C(=O)OCc1ccccc1", "growth": "35% (inactive)"},
      {"smiles": "Cc1cccc2c(Nc3ccc(NS(C)(=O)=O)cc3)c3ccc([N+](=O)[O-])cc3nc12", "growth": "0.147% (active)"},
      {"smiles": "O=C(Cn1ccc(=O)[nH]c1=O)c1ccc([N+](=O)[O-])o1", "growth": "38.2% (inactive)"},
      {"smiles": "CC1(C)CCc2cc(-c3ccn(S(=O)(=O)c4ccc(Cl)cc4)n3)ccc2O1", "growth": "71.3% (inactive)"},
      {"smiles": "COc1cc(-c2nc(-c3nnc(-c4cccnc4)o3)c3ccccn23)cc(OC)c1OC", "growth": "107% (inactive)"},
      {"smiles": "NCCNc1ccc2cc(-c3nc4ccccc4[nH]3)c(=O)oc2c1", "growth": "80.9% (inactive)"},
      {"smiles": "Nc1cc2c(cc1Cl)-c1ccc(Cl)cc1C2=O", "growth": "42.1% (inactive)"},
      {"smiles": "C[n+]1c(/C=C/c2c[nH]c3ccccc23)ccc2ccccc21", "growth": "19.4% (inactive)"},
      {"smiles": "N#C/C(=C\\N1C(=O)/C(=C/c2cccc([N+](=O)[O-])c2)SC1=S)c1nc2ccccc2s1", "growth": "70.9% (inactive)"},
      {"smiles": "COC(=O)C1(C(=O)OC)C2C(=O)C3C(C21)C3(C(=O)OC(C)(C)C)C(=O)OC(C)(C)C", "note": "(stereo unspecified)", "growth": "103% (inactive)"},
      {"smiles": "COc1ccc(/C(=C/c2cc(OC)c(OC)cc2[N+](=O)[O-])C(=O)O)cc1", "growth": "105% (inactive)"},
      {"smiles": "O=CNc1c(Cl)cc2c(c1Cl)Cc1cc([N+](=O)[O-])ccc1-2", "growth": "15.3% (inactive)"},
      {"smiles": "CCCCCC(CCC)COC(=O)c1ccc(OC)cc1", "note": "(stereo unspecified)", "growth": "92.5% (inactive)"}
    ]},
    {"tested_on": "HCT-116 colon", "experiment": "NCI-60 one-dose screen, 48 h (100 = growth as untreated, 0 = no growth, -100 = all killed)", "details": "10 µM", "values": [
      {"smiles": "CCOC(=O)Nc1ccc2c(c1)C(=O)N(CCOC)c1ccccc1O2", "growth": "24.4% (inactive)"},
      {"smiles": "COc1ccc(Nc2ccnc(N3CCN(c4ccnc5cc(Cl)ccc45)CC3)n2)cc1", "growth": "0.434% (active)"},
      {"smiles": "O=C(c1ccccc1)C(Nc1ccccc1)c1ccccc1", "note": "(stereo unspecified)", "growth": "87.1% (inactive)"},
      {"smiles": "Cc1ccc(/C=C2\\CN(Cc3cn(CCNc4ccnc5cc(Cl)ccc45)nn3)C/C(=C\\c3ccc(C)cc3)C2=O)cc1", "growth": "-53.5% (active)"},
      {"smiles": "C[C@]12CC[C@H]3[C@@H](CC=C4C[C@@H](O)CC[C@@]43C)[C@@H]1CC[C@@H]2C(=O)C/C=N/O", "growth": "79.1% (inactive)"},
      {"smiles": "Cc1ccccc1[P+](Cc1ccccc1)(c1ccccc1)c1ccccc1", "growth": "12.7% (inactive)"},
      {"smiles": "COc1ccccc1Cn1cc2c(c1-c1ccccc1)CCc1cnoc1-2", "growth": "20.9% (inactive)"},
      {"smiles": "Clc1cc(Cl)c(OCCCCCCN2CCNCC2)c(Cl)c1", "growth": "12% (inactive)"},
      {"smiles": "Cc1c(C(=O)N[C@H](CO)Cc2ccccc2)[nH]c2ccc(Cl)cc2c1=O", "growth": "97.4% (inactive)"},
      {"smiles": "CC(C)C(C)C(N)C(=O)O", "note": "(stereo unspecified)", "growth": "94.5% (inactive)"},
      {"smiles": "CCn1nc(-c2ccccn2)c2cccnc2c1=S", "growth": "17.1% (inactive)"},
      {"smiles": "COc1cc(CSc2nc3ccc(Cl)cc3c(=O)n2Cc2ccccc2)cc(OC)c1OC", "growth": "20.8% (inactive)"},
      {"smiles": "C[C@H](NC(=O)[C@@H]1CSSC[C@@H](NC(=O)Cc2nc3ccccc3cc2O)C(=O)NCC(=O)N1C)c1ccccc1", "growth": "44.7% (inactive)"},
      {"smiles": "CCOC(=O)[C@@H](Cc1ccccc1)NC(=O)c1[nH]c2ccc(Cl)cc2c(=O)c1C", "growth": "65.2% (inactive)"},
      {"smiles": "O=C(Nc1cccc(Cl)c1)OCC(COC(=O)Nc1cccc(Cl)c1)(COC(=O)Nc1cccc(Cl)c1)[N+](=O)[O-]", "growth": "16.3% (inactive)"},
      {"smiles": "O=C1/C(=C/c2ccc(O)cc2)Oc2ccc(Cl)cc21", "growth": "65.7% (inactive)"},
      {"smiles": "COc1cc(/C=C/C(=O)c2cc(-c3ccc(F)cc3)ccc2O)cc(OC)c1OC", "growth": "60% (inactive)"},
      {"smiles": "COc1ccc(C(=O)n2nc(CC(=O)NCc3ccccc3)nc2N)cc1", "growth": "99.5% (inactive)"},
      {"smiles": "COc1cc(/C=C/C(=O)c2cc(-c3ccc(C(F)(F)F)cc3)ccc2O)cc(OC)c1OC", "growth": "46.6% (inactive)"},
      {"smiles": "CN(C1c2ccccc2Oc2ccccc21)S(=O)(=O)c1cc(Cl)ccc1Cl", "growth": "31.3% (inactive)"},
      {"smiles": "O=C1CC(c2cccc(-c3cccnc3)c2)=Nc2ccc(Br)cc2N1", "growth": "23% (inactive)"},
      {"smiles": "COc1ccc(-c2oncc2-c2cc(OC)c3c(c2)OCO3)cc1", "growth": "14.1% (inactive)"},
      {"smiles": "Cc1ccc([P+](Cc2ccc([N+](=O)[O-])cc2)(c2ccc(C)cc2)c2ccc(C)cc2)cc1", "growth": "22% (inactive)"},
      {"smiles": "COc1ccc(C2=NNC(c3sc(Cl)nc3Cl)C2)cc1", "note": "(stereo unspecified)", "growth": "28% (inactive)"},
      {"smiles": "COc1ccccc1CNCCCN1C(=O)c2ccc3c4c(ccc(c24)C1=O)C(=O)N(CCCNCCNCCCN)C3=O", "growth": "1.05% (active)"},
      {"smiles": "C[C@@H]1C(=O)N(C[C@H](Cc2ccccc2)NC(=O)OCc2ccccc2)[C@]1(Cc1ccccc1)C(=O)OCc1ccccc1", "growth": "32.3% (inactive)"},
      {"smiles": "Cc1cccc2c(Nc3ccc(NS(C)(=O)=O)cc3)c3ccc([N+](=O)[O-])cc3nc12", "growth": "5.63% (active)"},
      {"smiles": "O=C(Cn1ccc(=O)[nH]c1=O)c1ccc([N+](=O)[O-])o1", "growth": "88.7% (inactive)"},
      {"smiles": "CC1(C)CCc2cc(-c3ccn(S(=O)(=O)c4ccc(Cl)cc4)n3)ccc2O1", "growth": "61.1% (inactive)"},
      {"smiles": "COc1cc(-c2nc(-c3nnc(-c4cccnc4)o3)c3ccccn23)cc(OC)c1OC", "growth": "96.8% (inactive)"},
      {"smiles": "NCCNc1ccc2cc(-c3nc4ccccc4[nH]3)c(=O)oc2c1", "growth": "93.9% (inactive)"},
      {"smiles": "Nc1cc2c(cc1Cl)-c1ccc(Cl)cc1C2=O", "growth": "76.4% (inactive)"},
      {"smiles": "C[n+]1c(/C=C/c2c[nH]c3ccccc23)ccc2ccccc21", "growth": "31% (inactive)"},
      {"smiles": "N#C/C(=C\\N1C(=O)/C(=C/c2cccc([N+](=O)[O-])c2)SC1=S)c1nc2ccccc2s1", "growth": "81.6% (inactive)"},
      {"smiles": "COC(=O)C1(C(=O)OC)C2C(=O)C3C(C21)C3(C(=O)OC(C)(C)C)C(=O)OC(C)(C)C", "note": "(stereo unspecified)", "growth": "101% (inactive)"},
      {"smiles": "COc1ccc(/C(=C/c2cc(OC)c(OC)cc2[N+](=O)[O-])C(=O)O)cc1", "growth": "116% (inactive)"},
      {"smiles": "O=CNc1c(Cl)cc2c(c1Cl)Cc1cc([N+](=O)[O-])ccc1-2", "growth": "6.23% (active)"},
      {"smiles": "CCCCCC(CCC)COC(=O)c1ccc(OC)cc1", "note": "(stereo unspecified)", "growth": "100% (inactive)"}
    ]}
  ]
}
